Here are results for 41 molecules from PubChem BioAssay AID651582 (Sanford-Burnham Center for Chemical Genomics, 2012).

About 1,500 (0.65%) of roughly 230,000 compounds were called active. This is one part of a sample in which actives are shown more often than they occur.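 The calls were made as follows: active = pattern-corrected inhibition of lipid staining of at least 50% with the nuclear-stain viability signal not falling by more than 50%; inactive = the rest, inconclusive results apart.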

This experiment is described as follows: TAG lipid buildup reduction in H9c2 cells – cell-based, uHTS, fluorescence, primary screen (AID 651582).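 As to inhibition: 0% = DMSO wells and 100% = triacsin C control wells.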 The conditions noted are these: Nile Red lipid (TAG) fluorescence, at 12.5 µM, cells loaded with 200 µM oleic acid; DAPI nuclei signal change (viability), lower = more cytotoxic: measured here: DAPI nuclei count viability; inhibition: stronger effect = higher value.
A word on the inhibition: it is the relative decrease from the control value, in per cent. Take `COc1ccc(Cc2nnc(N/N=C/c3ccccc3O)[nH]c2=O)cc1OC`: the DAPI nuclei signal change (viability), lower = more cytotoxic is -27% and the inhibition was 50.4% (active).
On to `CN(C)C(=S)N=c1ssc(=S)n1Cc1ccco1`, for which the DAPI nuclei signal change (viability), lower = more cytotoxic is -24% and the inhibition was 51% (active).
Turning to `O=CNc1cc(-c2ccc(C(=O)N3CCOCC3)cc2)cn2c(-c3ccc(F)cc3)cnc12`, the DAPI nuclei signal change (viability), lower = more cytotoxic turned out to be -10.1% and the inhibition is 16.1% (inactive).
For `COc1ccc2[nH]c3c(c2c1)CCN1C(=O)C(CC(=O)NCCCN(C)C)C[C@H](C(=O)N2CCOCC2)[C@@]31CCC1CCCC1` (some centres not stated), the DAPI nuclei signal change (viability), lower = more cytotoxic was -19.4% and the inhibition is 31.2% (inactive).
In the case of `Cc1ccc(S(=O)(=O)N(Cc2cccc([N+](=O)[O-])c2)C(=O)N2CCN(C)CC2)cc1`, the DAPI nuclei signal change (viability), lower = more cytotoxic was -12.6% and the inhibition was 6.71% (inactive).
On to `CCOC(=O)C1CCCN(C(=O)c2ccc(C)c(S(=O)(=O)N3CCCCC3)c2)C1` (configuration not stated), for which the DAPI nuclei signal change (viability), lower = more cytotoxic is 0.656% and the inhibition is -11.3% (inactive).
In the case of `Cn1cncc1C#Cc1c(-c2ccsc2)sc2ccccc12`, the DAPI nuclei signal change (viability), lower = more cytotoxic was 7.19% and the inhibition was -0.161% (inactive).
On the same counts, the results for `Cc1ccccc1Nc1nnc(C)c(=O)[nH]1` are 1.64% and -16.3% (inactive).
The matching figures for `CN(C)C(=O)c1cccc(-c2cnc3c(NC=O)cc(-c4ccc(F)cc4)cn23)c1`: -3.97% and 30.4% (inactive).
For `Cc1nc2ccccn2c(=O)c1NC(=O)c1ccc(Br)o1`, the DAPI nuclei signal change (viability), lower = more cytotoxic is 4.97% and the inhibition is 4.01% (inactive).
Regarding `c1ccc(Cn2nnc3c(NCC4CC4)ncnc32)cc1`, the DAPI nuclei signal change (viability), lower = more cytotoxic turned out to be -8.3% and the inhibition is 23.9% (inactive).
The matching figures for `O=C(CSc1nc(Nc2ccccc2)nc(N2CCOCC2)n1)Nc1cc(Cl)ccc1O`: -18.9% and 34.4% (inactive).
The matching figures for `CC1(C)CC(=O)C=C(c2ccccc2CO)C1=O`: -1.17% and -16.1% (inactive).
For the molecule `O=C(COC(=O)/C=C/c1cccc(Cl)c1)NCc1cccs1`, the DAPI nuclei signal change (viability), lower = more cytotoxic is -2.53% and the inhibition was 1.94% (inactive).
Regarding `COc1ccc(C(=O)N2CCCCC2c2cc(C(=O)Nc3ccc(F)c(Cl)c3)no2)cc1` (configuration not stated), the DAPI nuclei signal change (viability), lower = more cytotoxic is -1.17% and the inhibition was 2.9% (inactive).
`CC1CCC2(CC1)NC(=O)N(CC(=O)c1ccc3c(c1)OCO3)C2=O` (configuration not stated): the DAPI nuclei signal change (viability), lower = more cytotoxic was 5.46% and the inhibition was -2.45% (inactive).
The matching figures for `C=CCNC(=S)N/N=C/c1ccc(OCc2ccccc2)cc1`: 1.44% and 9.8% (inactive).
For `COc1ccc(NC(=O)C2Cc3c(-c4ccc5c(c4)OCO5)ccnc3O2)cn1` (configuration not stated), the DAPI nuclei signal change (viability), lower = more cytotoxic is -129% and the inhibition was 146% (inactive).
As to `COc1ccc(NC(=O)CNc2cc(S(=O)(=O)N3CCOCC3)ccc2N2CCOCC2)c(OC)c1`, the DAPI nuclei signal change (viability), lower = more cytotoxic was 15.7% and the inhibition is -15.8% (inactive).
On the same counts, the results for `CN1OC[C@@H]2CN[C@H](c3ccc(-c4ccccc4)cc3)C[C@@H]21` are -19.9% and 37.5% (inactive).
The matching figures for `Cc1nc2ccc(C(=O)O)cc2[nH]1`: 7.29% and -10.7% (inactive).
As to `COc1ccc(CCNC(=O)CCCCn2c(=O)[nH]c3ccccc3c2=O)cc1OC`, the DAPI nuclei signal change (viability), lower = more cytotoxic is -8.64% and the inhibition was 21.8% (inactive).
In the case of `COc1ccc(N2CCN(Cc3cc(=O)oc4ccc5ccccc5c34)CC2)cc1`, the DAPI nuclei signal change (viability), lower = more cytotoxic is 4.7% and the inhibition is 7.86% (inactive).
For `CC(C)C(=O)N1CCC2(CC1)Oc1ccc(F)cc1C(=O)C21CC(c2ccccc2)=NO1` (configuration not stated), the DAPI nuclei signal change (viability), lower = more cytotoxic is -26.9% and the inhibition is 60% (active).
`CCCCc1ccc(S(=O)(=O)NC(=O)C2(C)CCN2C(=O)c2c(C)noc2C)cc1` (configuration not stated): the DAPI nuclei signal change (viability), lower = more cytotoxic worked out at 2.79% and the inhibition was 0.354% (inactive).
The matching figures for `CNC(=O)NC(=O)C(C)N1CCN(C/C=C/c2ccccc2)CC1` (configuration not stated): 3.57% and 4.65% (inactive).
The matching figures for `C=CCNC(=S)N/N=C/c1ccc(C)s1`: -18.5% and 56% (active).
On the same counts, the results for `CC(C)n1cnc2c(Nc3cccc(Cl)c3)nc(N(CCO)CCCO)nc21` are -20.3% and 56.1% (active).
As to `Cc1ccccc1OCC(=O)Nc1ccc(N2CCN(C(=O)C(C)C)CC2)c(Cl)c1`, the DAPI nuclei signal change (viability), lower = more cytotoxic was -3.43% and the inhibition was 53.8% (active).
On the same counts, the results for `O=C1Nc2ccc(Br)cc2/C1=N/N=C/C1=C(N2CCOCC2)C(=C\c2ccccc2)/CC1` are -30.7% and 142% (active).
The matching figures for `O=C(O)c1ccccc1-c1cccc2nncn12`: 3.23% and -1.16% (inactive).
Regarding `Cc1cccc(OCC(=O)OCC(=O)Nc2ccc(Cl)cn2)c1`, the DAPI nuclei signal change (viability), lower = more cytotoxic is 5.47% and the inhibition is -14.4% (inactive).
As to `O=C(COC(=O)c1ccc(F)cc1)NCC1COc2ccccc2O1` (configuration not stated), the DAPI nuclei signal change (viability), lower = more cytotoxic is -0.149% and the inhibition was 4.29% (inactive).
On the same counts, the results for `CCc1nc2ccc(C(=O)Nc3cccc(OC)c3)cn2c1N(CCC(C)C)CCN(C)C` are 0.0295% and 33.9% (inactive).
With `Cc1cccc(C(=O)Nc2nnc(S(=O)(=O)N3CCCCCC3)s2)c1`, the DAPI nuclei signal change (viability), lower = more cytotoxic is -4.18% and the inhibition was 6.02% (inactive).
On the same counts, the results for `O=C(Cc1cccc2ccccc12)Nc1ccc2oc(-c3ccccc3)nc2c1` are -5.68% and 55.2% (active).
`COc1ccc(/C=C2\CCc3ccccc3C2=O)c(OC)c1OC`: the DAPI nuclei signal change (viability), lower = more cytotoxic stood at -2.46% and the inhibition is -5.18% (inactive).
Regarding `O=C(O)c1ccc(NN=CC2=C(N3CCOCC3)/C(=C/c3ccccc3)CC2)cc1`, the DAPI nuclei signal change (viability), lower = more cytotoxic is 1.8% and the inhibition was 2.29% (inactive).
Consider `CC[C@]12c3[nH]c4ccc(OC)cc4c3CCN1C(=O)C(CC(=O)NCc1ccco1)C[C@@H]2C(=O)N1CCN(C(=O)C2CC2)CC1` (some centres not stated), for which the DAPI nuclei signal change (viability), lower = more cytotoxic is -9.73% and the inhibition is 7.93% (inactive).
The matching figures for `CCCNC(=O)c1cc(C2CCCCN2S(=O)(=O)c2cn(C)cn2)on1` (configuration not stated): 4.91% and 3.78% (inactive).
`CN(CC1CCCO1)S(=O)(=O)c1ccc(C(=O)Nc2ccc([N+](=O)[O-])cc2)cc1` (configuration not stated): the DAPI nuclei signal change (viability), lower = more cytotoxic was 3.29% and the inhibition was -15.4% (inactive).
